# Laboratory results: PubChem BioAssay AID2315 (National Center for Advancing Translational Sciences (NCATS), 2010)
# Out of some 290,000 compounds screened, about 27,000 (9.3%) were called active. Only a selection was taken, and actives are over-represented in it overall. Values without a mark were called inactive. Cut-off read from the data, not from the text of the source: active = inhibition mostly above about 28% (no sharp cut-off); inactive = mostly below about 43%.
# Assay: A qHTS for Small Molecule Inhibitors of Shiga Toxin; note: 0% is about no effect
# Details: Vero cells, Shiga toxin protein synthesis inhibition reporter; at 38.7 µM, hits give high values
row,Structure (SMILES),inhibition
1,Nc1c(C(=O)c2cccs2)sc2nsc(SCCN3CCCCC3)c12,45.8% (active)
2,O=C(Nc1nc(-c2ccc(-c3ccccc3)cc2)cs1)c1cnccn1,34.8% (active)
3,C=CCn1c(=O)c(C(=O)Nc2ncccc2O)c(O)c2ccccc21,4.1%
4,Cc1cc(-c2ccc(S(=O)(=O)N3CCc4ccccc4C3)s2)on1,-19.6%
5,CC(C)n1c(O)c(N=Nc2ccccn2)c2ccccc21,11.1%
6,COc1ccccc1NC(=O)C1CCN(C(=O)c2ccc(C(C)(C)C)cc2)CC1,18.1%
7,Cc1cccc(C)c1Nc1nnc(SCC(=O)Nc2sccc2C#N)s1,-3.87%
8,O=C(CN1CCC(NC(=O)Nc2ccccc2)CC1)Nc1cccc([N+](=O)[O-])c1,-6.37%
9,CN1CCN(C(=O)C(=O)c2cn(CC(=O)N3CCCC3)c3ccccc23)CC1,-13%
10,COc1ccc(C(=O)Nc2ccc(C(=O)NCC3CCCO3)cc2)c(OC)c1OC (stereo unspecified),-2.17%
11,O=C(Nc1ccc2c(c1)OCO2)C1CC(c2c(F)cccc2Cl)=NO1 (stereo unspecified),72.1% (active)
12,CCCCC(C(=O)NC(C)(C)C)N(Cc1ccccc1)C(=O)c1snc(C(N)=O)c1N (stereo unspecified),-1.85%
13,Cc1nn(-c2ccccc2)c(Cl)c1/C=C/C(=O)c1ccc(O)cc1,37.6%
14,COc1ccc(-c2csc(NC(=O)COC(=O)Cc3ccc(Cl)cc3Cl)n2)cc1,64% (active)
15,O=C1C(=O)N(CCN2CCOCC2)C(c2cccc(Cl)c2)/C1=C(/O)c1ccc2c(c1)OCO2 (stereo unspecified),-5.97%
16,COc1ccc([N+](=O)[O-])cc1C1NN=C(c2cccc3ccccc23)S1 (stereo unspecified),-12.5%
17,O=C(NNC(=O)c1csc(-c2cccnc2)n1)Nc1ccc(Cl)cc1,4.07%
18,O=C(CSc1nc2ccccc2o1)N1CCN(c2ccccc2)CC1,-6.06%
19,O=C(CC(=O)N/N=C\c1ccc(F)cc1)NCCc1ccccc1,10.7%
20,Cc1ccc(F)cc1NC(=O)c1ccc2c(c1)OCO2,43.8% (active)
21,O=S1(=O)CCOC[C@H](CC2CCCCC2)N1Cc1ccc(F)cc1,19.8% (active)

row,Structure (SMILES),inhibition
1,COc1ccc(C(=O)Nc2ccc(NC(=O)C(C)C)nc2)cc1,22.3%
2,Cc1ccc(-n2nc3ccc(NC(=O)/C=C/c4ccco4)cc3n2)cc1C,63.8% (active)
3,Cc1ccc(N2CC(C(=O)NCCS(=O)(=O)N3CCN(c4ccccc4)CC3)CC2=O)cc1 (stereo unspecified),4.33%
4,COC(=O)c1ccccc1NC(=O)CSc1n[nH]c(-c2ccncc2)n1,4.61%
5,O=C(CSc1ccc(-c2ccc(Br)cc2)nn1)NCC1CCCO1 (stereo unspecified),2.72%
6,Cc1ccc(/C(N)=N/OC(=O)COc2ccc(Cl)c(C)c2)cc1,21.4%
7,CC(C)CCN(C(=O)c1csnn1)C(C(=O)NC1CCCC1)c1ccccc1 (stereo unspecified),-3.8%
8,Cc1cc(=O)oc2cc(OC(C)C(=O)NCCc3ccc(S(N)(=O)=O)cc3)ccc12 (stereo unspecified),-15.1%
9,Cc1cc(OC(C)C(=O)NC2CC(C)(C)NC(C)(C)C2)c2c(C)cc(=O)oc2c1 (stereo unspecified),-4.82%
10,CCOc1ccccc1NS(=O)(=O)c1c[nH]c(C(=O)OC)c1,-3.38%
11,Cc1ccc(O)c(CNc2nc3ccccc3n2C)c1,75.2% (active)
12,O=C(NC(=S)Nc1ccccc1C(=O)O)c1ccc(-c2ccc(Br)cc2)o1,125% (active)
13,NS(=O)(=O)c1ccc(CNC(=O)c2cccc(Oc3ccccc3)c2)cc1,6.72%
14,O=C(OCc1ccc([N+](=O)[O-])cc1)c1ccccn1,1.67%
15,Cc1cnc(NC(=O)CSc2c(Cl)cccc2Cl)s1,24.3%
16,Cc1cc2[nH]ncc2cc1NC(=S)NC(=O)c1ccccc1,34.9% (active)
17,COc1ccc(NC(=O)CNC(=O)Cn2ccc3ccccc3c2=O)c(OC)c1,-5.3%
18,COCCCC1CCN(C(=O)C2CCC(=O)N(C3CCCCCC3)C2)CC1 (stereo unspecified),-6.64%
19,COc1ccc(S(=O)(=O)N2CN(CCc3ccc(OC)c(OC)c3)c3nc4ccccc4nc32)cc1,-10.2%
20,CC(=O)c1cc(CN2CCC(n3nccc3NC(=O)c3ccccc3Cl)CC2)cs1,-20.5%
21,CCCCNC(=O)CSc1nnc(-c2ccco2)n1C,-13.5%

row,Structure (SMILES),inhibition
1,CC(C)c1ccccc1OCC(O)CN(CC(O)COc1cccc2ccccc12)C(C)C (stereo unspecified),-14.8%
2,CC(=O)Nc1ccc(S(=O)(=O)NCC2CCC(C(=O)NCCc3ccccc3)CC2)cc1 (stereo unspecified),3.01%
3,Cc1cccc(N=Nc2c(C)[nH]n(-c3ccccc3)c2=O)c1,-4.8%
4,CCSc1nc2sc3c(c2c(=O)[nH]1)CC(C)(C)OC3,4.12%
5,Cn1c(=O)n(C)c2cc(C(=O)Nc3ccc4c(c3)OCO4)ccc21,33.6% (active)
6,COc1ccc(OC)c(-c2csc(-c3cccs3)n2)c1,45.3% (active)
7,COc1ccc(N2CCC(N3CCN(C)C(CCO)C3)CC2)cc1 (stereo unspecified),0.592%
8,O=C(Nc1cccnc1Cl)c1cc(-c2cccc(Cl)c2)on1,-1.68%
9,O=c1c(-c2cccc(Cl)c2)c[nH]n1-c1ccccc1,77.1% (active)
10,CCOC(=O)N1CCC(N2Cc3cccc(C(=O)Nc4ccc(S(=O)(=O)N(CC)CC)cc4)c3C2=O)CC1,-14%
11,COc1ccc(C(=O)NC2CCN(C(=O)Nc3ccc(F)cc3)CC2)cc1,-7.18%
12,C[C@H](NC(=O)c1nc[nH]c1C(=O)NCC(=O)OC(C)(C)C)C(=O)OCc1ccccc1,-5.08%
13,CCNCc1cc2cc(C)ccc2[nH]c1=O,12%
14,CCc1cccc(CC)c1NC(=S)Nc1ccc2cn[nH]c2c1,-6.34%
15,COc1ccc2c(c1OC)C(=O)c1ccccc1C2=O,16.6%
16,COc1ccc(Cc2nc3ccc(C(=O)N4CCC(N(C)C)C4)cc3o2)cc1 (stereo unspecified),5%
17,CC(=O)NC(=S)Nc1ccc(NC(=O)c2cccnc2)cc1,24.9%
18,CC1CN(C(=S)Nc2ccccc2F)CC(C)O1 (stereo unspecified),-12%
19,O=C1COc2ccc(S(=O)(=O)Nc3ccc(OC(F)(F)F)cc3)cc2N1,-4.37%
